Test results: PubChem BioAssay AID1523 (The Scripps Research Institute Molecular Screening Center, 2009)
The list shows a part of the results. Unmarked numbers belong to inactive results. No stated cut-off is given here; in the data, active means activation above about 12%; inactive means the rest.

Molecular target: Sphingosine 1-phosphate receptor 4 (Homo sapiens) (UniProt O95977)
Assay: activators of human S1P4 signalling – cell-based, high throughput, confirmation (AID 1523);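 further: 0% = vehicle and 100% = full reference agonist response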
Conditions: S1P4 agonist cell-based reporter assay; at 4.98 µM; stronger effect = higher value

Sequence of Sphingosine 1-phosphate receptor 4 (Homo sapiens) (O95977 whole entry, looked up): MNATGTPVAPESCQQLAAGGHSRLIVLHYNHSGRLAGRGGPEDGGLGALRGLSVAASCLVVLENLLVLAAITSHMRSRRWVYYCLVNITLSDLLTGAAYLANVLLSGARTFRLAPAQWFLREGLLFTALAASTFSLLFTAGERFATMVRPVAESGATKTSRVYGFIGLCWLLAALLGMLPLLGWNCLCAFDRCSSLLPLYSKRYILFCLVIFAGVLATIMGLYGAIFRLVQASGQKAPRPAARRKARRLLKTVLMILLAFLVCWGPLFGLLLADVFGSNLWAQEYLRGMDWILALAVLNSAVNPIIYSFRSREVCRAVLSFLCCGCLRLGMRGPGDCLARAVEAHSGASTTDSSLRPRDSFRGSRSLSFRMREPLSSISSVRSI

CC(C)N(CC#CCC1(O)c2ccccc2-c2ccccc21)C(C)C
activation: -2.04%
